In PubChem BioAssay:
Active and inactive are the calls of the source.

How the values were obtained:
[1] = system: Plasmodium falciparum Sir2 (PF13_0152, Sir2A); assay: Plasmodium falciparum Sir2A binding compounds – biochemical, small-molecule microarray, 635 nm fluorescence, primary screen (AID 1098); conditions: fluorescence 635 nm, higher = more signal;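 note: score merges spot fluorescence intensity with its signal-to-noise ratio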
[2] = probe aDKK1 binding to arrayed compounds – biochemical, biotinylated probe, 635/667 nm fluorescence, primary screen (AID 1099); conditions: small-molecule microarray, higher = more signal;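 note: score merges 667nm spot fluorescence with signal to noise across triplicate slides; reference of the scale not given here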
[3] = probe aCHRDL2 binding to arrayed compounds – biochemical, biotinylated probe, 635/667 nm fluorescence, primary screen (AID 1100); conditions: small-molecule microarray, higher = more signal
[4] = change in splice reporter luminescence, either direction, cell-based, HEK293, spliceosome inhibition project, primary screen (AID 1101); conditions: HEK293 splicing luciferase reporter, 24 h, higher = more signal, called active from +8 up or from −8 down;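 note: HEK293 cells carrying a splicing-competent luciferase reporter gene; test concentration not given here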
[5] = molecular target: Fibroblast growth factor 10 (Homo sapiens) (UniProt O15520); assay: compounds binding fibroblast growth factor 10 – biochemical, small-molecule microarray, 635 nm fluorescence, primary screen (AID 1102); conditions: FGF10 binding, fluorescence 635 nm, higher = more signal
Sequence of Fibroblast growth factor 10 (Homo sapiens) (O15520 whole entry, looked up): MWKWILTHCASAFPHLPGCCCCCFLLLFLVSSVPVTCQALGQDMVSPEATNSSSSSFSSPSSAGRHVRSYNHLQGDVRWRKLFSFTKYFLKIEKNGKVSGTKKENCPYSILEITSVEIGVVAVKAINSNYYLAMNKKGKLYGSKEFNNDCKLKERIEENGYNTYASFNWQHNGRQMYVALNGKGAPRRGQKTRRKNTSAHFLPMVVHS

[6] = system: glycogen synthase kinase-3 (GSK3A per assay name; protocol says GSK3B); assay: compounds binding glycogen synthase kinase-3 – biochemical, small-molecule microarray, 635 nm fluorescence, GSK3A, primary screen (AID 1103); conditions: fluorescence 635 nm, higher = more signal; note: the record names both GSK3A and GSK3B
[7] = molecular target: Epidermal growth factor receptor (Homo sapiens) (UniProt P00533); assay: compounds binding epidermal growth factor receptor – biochemical, small-molecule microarray, 635 nm fluorescence, primary screen (AID 1104); conditions: EGFR binding, higher = more signal;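 note: score merges 667 nm emission intensity with spot signal to noise over triplicate slides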
Sequence of Epidermal growth factor receptor (Homo sapiens) (P00533 whole entry, looked up): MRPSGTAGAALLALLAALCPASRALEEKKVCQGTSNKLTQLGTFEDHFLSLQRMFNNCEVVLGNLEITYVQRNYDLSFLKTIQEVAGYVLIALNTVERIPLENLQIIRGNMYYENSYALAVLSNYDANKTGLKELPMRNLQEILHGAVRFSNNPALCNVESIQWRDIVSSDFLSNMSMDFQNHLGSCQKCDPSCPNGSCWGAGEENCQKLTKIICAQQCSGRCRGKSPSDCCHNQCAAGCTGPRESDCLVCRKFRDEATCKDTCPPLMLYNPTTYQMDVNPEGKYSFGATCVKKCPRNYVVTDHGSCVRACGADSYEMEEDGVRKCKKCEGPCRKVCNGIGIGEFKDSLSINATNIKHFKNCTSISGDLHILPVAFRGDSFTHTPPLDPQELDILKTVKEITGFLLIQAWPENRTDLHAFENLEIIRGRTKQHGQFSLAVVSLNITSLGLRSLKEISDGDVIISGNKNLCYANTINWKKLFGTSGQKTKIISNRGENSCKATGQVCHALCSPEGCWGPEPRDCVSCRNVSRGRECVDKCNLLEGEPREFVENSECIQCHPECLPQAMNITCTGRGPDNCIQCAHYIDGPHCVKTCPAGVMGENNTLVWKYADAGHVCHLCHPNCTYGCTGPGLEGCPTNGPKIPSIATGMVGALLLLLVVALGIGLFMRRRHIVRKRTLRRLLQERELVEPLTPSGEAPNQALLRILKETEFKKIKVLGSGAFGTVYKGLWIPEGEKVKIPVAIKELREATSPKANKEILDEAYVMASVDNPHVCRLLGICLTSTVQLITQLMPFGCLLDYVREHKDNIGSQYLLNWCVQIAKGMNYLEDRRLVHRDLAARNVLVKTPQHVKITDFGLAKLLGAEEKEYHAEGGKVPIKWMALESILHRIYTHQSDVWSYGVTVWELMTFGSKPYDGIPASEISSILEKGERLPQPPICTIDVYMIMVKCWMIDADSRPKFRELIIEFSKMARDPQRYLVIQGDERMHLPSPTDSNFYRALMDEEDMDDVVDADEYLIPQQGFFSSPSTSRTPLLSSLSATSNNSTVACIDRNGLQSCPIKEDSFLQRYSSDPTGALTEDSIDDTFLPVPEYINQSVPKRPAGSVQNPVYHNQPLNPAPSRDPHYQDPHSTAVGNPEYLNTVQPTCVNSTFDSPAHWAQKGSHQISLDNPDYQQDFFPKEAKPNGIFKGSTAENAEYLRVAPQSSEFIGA

[8] = molecular target: Follistatin-related protein 3 (Homo sapiens) (UniProt O95633); assay: compounds binding follistatin-related protein 3 – biochemical, small-molecule microarray, 635 nm fluorescence, primary screen (AID 1105); conditions: FSTL3 binding, higher = more signal;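 note: score merges emission near 667 nm and signal to noise per printed spot across three slides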
Sequence of Follistatin-related protein 3 (Homo sapiens) (O95633 whole entry, looked up): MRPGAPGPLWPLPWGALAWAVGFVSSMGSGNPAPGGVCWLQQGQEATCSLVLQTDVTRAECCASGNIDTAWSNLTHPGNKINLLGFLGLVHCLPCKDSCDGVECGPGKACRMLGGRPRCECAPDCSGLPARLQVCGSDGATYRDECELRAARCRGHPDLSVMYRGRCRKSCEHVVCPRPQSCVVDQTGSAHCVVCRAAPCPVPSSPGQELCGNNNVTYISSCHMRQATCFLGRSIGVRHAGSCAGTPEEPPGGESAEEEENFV

[9] = molecular target: Dickkopf-related protein 1 (Homo sapiens) (UniProt O94907); assay: small molecules binding DKK1 protein – biochemical, small-molecule microarray, 635 nm fluorescence scan, primary screen (AID 1106); conditions: higher = more signal;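 note: score merges emission near 667 nm with signal to noise over three replicate slides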
Sequence of Dickkopf-related protein 1 (Homo sapiens) (O94907 whole entry, looked up): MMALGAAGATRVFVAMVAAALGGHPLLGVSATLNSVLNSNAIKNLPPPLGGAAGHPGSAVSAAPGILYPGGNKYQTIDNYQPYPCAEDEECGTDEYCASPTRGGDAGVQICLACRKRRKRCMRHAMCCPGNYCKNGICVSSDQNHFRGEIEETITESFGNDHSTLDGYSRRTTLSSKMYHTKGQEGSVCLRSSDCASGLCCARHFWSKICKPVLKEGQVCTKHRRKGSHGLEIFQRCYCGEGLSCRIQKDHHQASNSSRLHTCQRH

[10] = system: Inhibin beta A chain (activin A); assay: small molecules binding activin A – biochemical, small-molecule microarray, 635 nm fluorescence scan, primary screen (AID 1107); conditions: INHBA, higher = more signal;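 note: mouse activin A protein probed at 4.33 µg/mL on printed slides; score merges bound-protein fluorescence near 667 nm with spot signal-to-noise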

| SMILES | composite z-score [1] | composite z-score [2] | composite z-score [3] | z-score [4] | composite z-score [5] | composite z-score [6] | composite z-score [7] | composite z-score [8] | composite z-score [9] | composite z-score [10] |
| --- | --- | --- | --- | --- | --- | --- | --- | --- | --- | --- |
| COC(=O)[C@@]1(Cc2ccc(OC)cc2)[C@H]2c3cc(C(=O)N(C)C)n(Cc4ccsc4Br)c3C[C@H]2CN1C(=O)c1ccccc1 | 0.895 | 1.08 | 0.826 | -1.84 (inactive) | -0.0197 | -0.288 | 0.374 | -0.288 | -0.414 | 0.758 |
| Cc1ccc(S[C@]2(C(=O)NCCN3CCOCC3)CC(=O)N(C3CCCCC3)[C@@H]2c2ccc(CO)cc2I)cc1 | 0.567 | -0.69 | -0.13 | -0.341 (inactive) | 1.29 | 1.19 | 0.0803 | 1.19 | -0.0675 | 0.714 |
| C=CCC(OC(C)=O)[C@@H]1[C@@H](N(Cc2cc3ccccc3o2)C(=O)Cc2ccc(OC)cc2)c2cc(OCCCO)ccc2N1C(=O)Cc1ccc(OC)cc1 (stereo not given in full) | -0.193 | -0.0082 | 0.246 | -0.782 (inactive) | 0.233 | -0.238 | 0.157 | -0.0138 | 0.214 | 1.3 |
| C=C(C(=O)CC[C@@H](OC(C)=O)c1cccc(OCCO)c1)C(C)C | 1.24 | -0.136 | 0.114 | 2.37 (inactive) | 0.0186 | -0.664 | -0.649 | -0.0718 | -0.375 | 1.35 |
| C=C(/C(=C/C[C@H](OC(=O)c1ccncc1)c1ccccc1OCCO)c1cc(C(=O)OC)ccc1OC)C(C)C | 0.748 | -0.0168 | 0.253 | -0.361 (inactive) | 1.54 | 0.33 | -0.105 | 1.1 | 0.599 | 1.25 |
| COC(=O)[C@]1(CO)N=C(c2ccc(OCCCO)cc2)O[C@@H]1c1ccccc1CN=[N+]=[N-] | 0.853 | 0.109 | 0.292 | 0.706 (inactive) | 0.0716 | 0.421 | -0.237 | 0.0239 | 0.102 | 0.193 |
| C#CCN(C/C=C/c1ccccc1)[C@H](CO[Si](C)(C)C(C)(C)C)c1ccccc1 | 0.209 | -0.454 | -0.541 | -0.736 (inactive) | 0.108 | -0.871 | -0.468 | -0.261 | -0.156 | -0.0543 |
| CCOC(=O)C1=C[C@@H](C(C)(C)C)N(S(=O)(=O)c2ccc(C)cc2)[C@H]1c1ccccc1Cl | 0.993 | 1.18 | 1.11 | -0.232 (inactive) | 0.915 | 1.29 | 0.292 | 1.18 | 0.0627 | 0.0829 |
| COCCOC(=O)N1C(=O)[C@@]2(c3cc(C#CC4(O)CCCCCC4)ccc31)[C@H](c1ccc(OCCO)cc1)N1[C@H](c3ccccc3)[C@H](c3ccccc3)OC(=O)[C@H]1[C@@H]2C(=O)N1CCCCCCC1 | 1.74 | 1.63 | 0.965 | -1.55 (inactive) | 1.35 | 1.32 | 0.825 | 1.51 | 0.988 | 1.74 |
| CC(C)C(=C=CC[C@@H](O)c1cccc(OCCO)c1)CCO | 0.725 | 0.0614 | 0.111 | -0.87 (inactive) | 1.51 | -0.615 | -0.554 | 0.457 | 0.137 | 0.677 |
| CC(C)(C)N1CC=CC23O[C@@H]4/C=C\CCCOC(=O)C4[C@H]2C(=O)N(CCCCCCO)[C@@H]3C1=O (stereo not given in full) | 0.873 | -0.204 | 0.63 | -0.725 (inactive) | -0.374 | -0.749 | -0.741 | 0.0927 | -0.857 | 0.705 |
| COc1cccc(C[C@H]2C[C@@H](CO[Si](C(C)C)(C(C)C)C(C)C)N3C(=O)[C@@]4(C(C)=O)O[C@@]23[C@@H]2C(=O)N(C)C(=O)[C@@H]24)c1 | 0.95 | -0.0648 | -0.197 | -0.989 (inactive) | 1.22 | 0.5 | 0.494 | 1.17 | 1.62 | -0.0336 |
| Cc1c(NC(=O)/C(C#N)=C/c2ccc(Cl)cc2)c(=O)n(-c2ccccc2)n1C | 0.878 | -0.115 | 0.1 | -0.0648 (inactive) | 0.938 | 0.0624 | 0.324 | 0.371 | 0.101 | 0.311 |
| COCCOC(=O)N1C(=O)[C@@]2(c3cc(C#CC4=CCCCC4)ccc31)[C@H](c1ccccc1OCCO)N1[C@H](c3ccccc3)[C@H](c3ccccc3)OC(=O)[C@H]1[C@@H]2C(N)=O | 1.35 | -0.0668 | -0.144 | -3.87 (inactive) | 1.29 | 1.31 | 0.766 | 1.2 | 0.912 | 0.557 |
